Screen size: about 72,000 compounds; about 350 (0.49%) were called active. The sample holds actives, similar compounds and a random draw of the others, so the mix is not that of the screen.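 How the source made its calls: active means activity remaining at or below 50% of control, provided the compound also passes the data quality filters; inactive means the rest, including low values that fail the filters.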
These molecules were tested against Ubiquitin carboxyl-terminal hydrolase BAP1 (Homo sapiens) (UniProt Q92560) (assay: inhibitors of BAP1 deubiquitinase, primary screen, biochemical, Ub-AMC fluorescence, kinetic (AID 436;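 further: 100% = DMSO wells rate and 0% = substrate alone blank rate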)). Settings: recombinant BAP1, Ub-AMC hydrolysis fluorescence kinetic; at 20 µM; hits give low values.
Chain of Ubiquitin carboxyl-terminal hydrolase BAP1 (Homo sapiens) (Q92560 whole entry, looked up): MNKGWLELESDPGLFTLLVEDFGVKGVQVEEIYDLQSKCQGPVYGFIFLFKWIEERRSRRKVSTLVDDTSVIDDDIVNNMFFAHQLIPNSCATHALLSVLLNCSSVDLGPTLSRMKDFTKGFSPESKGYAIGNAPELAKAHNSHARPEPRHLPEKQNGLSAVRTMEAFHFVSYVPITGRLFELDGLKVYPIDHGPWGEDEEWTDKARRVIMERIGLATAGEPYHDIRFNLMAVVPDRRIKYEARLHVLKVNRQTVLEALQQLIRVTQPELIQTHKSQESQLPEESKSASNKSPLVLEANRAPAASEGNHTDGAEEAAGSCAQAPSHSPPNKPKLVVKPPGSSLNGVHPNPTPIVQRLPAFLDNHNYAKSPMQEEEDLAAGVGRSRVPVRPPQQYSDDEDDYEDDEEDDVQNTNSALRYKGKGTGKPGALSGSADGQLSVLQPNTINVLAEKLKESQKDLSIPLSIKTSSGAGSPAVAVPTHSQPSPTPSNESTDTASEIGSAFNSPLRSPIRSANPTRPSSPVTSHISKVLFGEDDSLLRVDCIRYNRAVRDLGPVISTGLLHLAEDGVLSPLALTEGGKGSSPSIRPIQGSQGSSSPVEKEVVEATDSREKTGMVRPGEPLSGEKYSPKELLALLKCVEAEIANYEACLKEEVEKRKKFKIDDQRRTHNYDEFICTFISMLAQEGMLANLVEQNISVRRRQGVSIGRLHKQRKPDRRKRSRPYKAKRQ

Activity remaining (% of control), inactive:
CCOC(=O)c1c(NC(=O)c2cc3ccccc3oc2=O)sc(C(=O)CC)c1C 49.7%
C[n+]1ccccc1C=Cc1ccccc1 120%
CNc1nonc1C(=O)O 154%
CCOc1c([N+](=O)[O-])c(=O)oc2ccccc12 111%
CC(=O)NC(=O)c1cc2cc(Cl)ccc2oc1=Nc1ccc(C#N)cc1 84.2%
CCN(CC)c1ccc2cc(-c3nc4ccc(Cl)cc4[nH]3)c(=O)oc2c1 278%
CC1=C(C(=O)OCCc2ccccc2)C(c2ccc([N+](=O)[O-])cc2)NC(=O)N1C (configuration not stated) 72.8%
Cn1c(SCC(=O)c2ccc(Cl)cc2)nc2c1c(=O)[nH]c(=O)n2C 112%
COc1ccc(-c2nc3cc(C)ccc3o2)cc1N=Cc1cccc(OC)c1O 160%
CCOc1ccccc1NC(=O)c1c(NC(=O)c2cccs2)sc2c1CCC(C)C2 (configuration not stated) 92.6%
O=C1CSC(c2ccc([N+](=O)[O-])cc2)N1c1ccc(Br)cc1 (configuration not stated) 83.1%
COc1cc(NC(=O)COc2ccccc2)c(OC)cc1Cl 141%
CCN(CC)S(=O)(=O)c1ccc(C(=O)Nc2nc3c(s2)C(=O)CC(C)(C)C3)cc1 55.1%
O=c1[nH]nc(SCc2ccc(Cl)cc2)c(=O)[nH]1 64.4%
Brc1ccc(-c2nc3ccccc3nc2-c2ccccc2)cc1 66.2%
N#Cc1c(NC(=O)CCCN2C(=O)c3ccccc3C2=O)oc(-c2ccccc2)c1-c1ccccc1 56.8%
O=C(OCCN1C(=O)c2ccccc2C1=O)c1ccc([N+](=O)[O-])cc1 90.6%
COc1ccc2cc(C(=O)Nc3cccc(C(F)(F)F)c3)c(=N)oc2c1 72.3%
Cc1ccc[n+](CC(=O)c2ccc(Cl)cc2)c1C 57.4%
Cc1cc(C)nc(NS(=O)(=O)c2ccc(NC(=O)c3ccc(F)cc3)cc2)n1 67.2%
CCOC(=O)c1c(NC(=O)c2cccnc2)sc2c1CCCC2 131%
Clc1ccc2[nH]c3ccccc3c2c1 65%
CC(C)C(=O)Nc1c2c(nn1-c1ccc(Cl)cc1)CSC2 73.6%
O=C1CC(Nc2ccc3ccccc3c2)C(=O)N1c1ccccc1 (configuration not stated) 163%
CCOc1ccc(C(=O)Nc2cccc(C(=O)Nc3cccc4ccccc34)c2)cc1[N+](=O)[O-] 71.1%
Cc1ccc2nc(NC(=O)c3ccccc3[N+](=O)[O-])sc2c1 91.2%
N#Cc1cccc2c1-c1ccc([N+](=O)[O-])cc1C2=O 96.3%
